# From PubChem BioAssay (Tox21)
# Inconclusive results are not listed. A call without a number means that no potency is given here. Calls of active or inactive are those of the source. Calls follow the shape of the dose curve; as a rule, active = well fitted activation curve with a large enough effect in the repeat runs; inconclusive = weak or mixed curves, or effect the other way; inactive = no such curve, though single readings can be large or run the other way.
# Test: qHTS assay to identify small molecule agonists of the retinoic acid receptor (RAR) signaling pathway (AID 1159553)
# Conditions: C3RL4 RARE luciferase reporter, agonist, 6 h; series mostly up to 73.3 µM
# Source text: National Center for Advancing Translational Sciences [NCATS] NIH Chemical Genomics Center [NCGC] U.S. Environmental Protection Agency [EPA] National Institutes of Environmental Health Sciences [NIEHS] National Toxicology Program [NTP] Assay overview: All-trans Retinoic acid (atRA) is the potent natural metabolite of retinol and plays an important role in normal embryonic development and maintenance of cellular phenotype in adult animals. atRA is the activating ligand for the retinoic acid receptors (RARs) which form heterodimers with retinoid X receptors (RXRs) on the retinoic acid response element (RARE). Through activation of the RAR/RXRs nuclear receptors, atRA regulates the transcription of a large number of protein-coding genes and regulatory RNAs. Intracellular levels of atRA are controlled by the retinol signaling pathway (RSP) that regulates the biosynthesis and catabolism of atRA to maintain physiological levels. Chemicals that interfere with the RSP can cause abnormal intracellular levels of atRA and therefore are potential developmental toxicants. To assess compounds for the potential adverse effect on embryonic development through interfering with retinol signaling, a cell-based RARE luciferase reporter gene assay was used. C3RL4 cell line (OARSA/CFSAN/FDA, Laurel, MD) was used to screen Tox21 10K compound library for identifying activators of the RSP.
# Assay Protocol Summary: C3RL4 cells were seeded at 1,000/well in 5 uL of assay medium into white solid 1,536-well tissue culture plates (Greiner Bio-One North America Inc. Monroe, NC) using a Multidrop Combi (Thermo Scientific, Waltham, MA) dispenser. After incubation at 37 C and 5% CO2 for an overnight, 23 nL of compounds dissolved in DMSO, positive control or DMSO only were transferred by a Pintool station (Kalypsys, San Diego, CA). After 6 hr incubation at 37 C and 5% CO2, 5 uL of Amplite Luciferase reagent (AAT Bioquest Inc. Sunnyvale, CA) was added to each assay plate using a Flying Reagent Dispenser (FRD) (Aurora Discovery, San Diego, CA). Luminescence was quantified on a ViewLux plate reader (PerkinElmer, Waltham, MA) after 30 min incubation at room temperature.
# Potency is read from the fitted curve at half-maximal effect.
row,SMILES,Potency
1,CC1=C(C)C(=O)C(CCCCC#CCCCC#CCO)=C(C)C1=O,inactive
2,CCC(C)CCCC(C)(C)O (stereo not given),inactive
3,CCCCCCCCOCCCN,inactive
4,O=C1CCCN1CCO,inactive
5,Oc1ccc(Oc2ccccc2)cc1,inactive
6,O=[N+]([O-])c1ccccc1CCO,inactive
7,CC(C)(O)C(=O)O,inactive
8,CCc1ccc(C(=O)C(C)CN2CCCCC2)cc1 (stereo not given),inactive
9,C=CC(=O)NC(C)(C)C,inactive
10,O=C1C=CCCC1,inactive
11,[O-][n+]1ccc(Cl)cc1,inactive
12,O=C(NC1CCN(CCc2c[nH]c3ccccc23)CC1)c1ccccc1,inactive
13,NC(=O)c1cc[n+](CC2=C(C(=O)[O-])N3C(=O)[C@@H](NC(=O)Cc4cccs4)[C@H]3SC2)cc1,inactive
14,CCOC(=O)CC(O)(CC(=O)OCC)C(=O)OCC,inactive
15,CCc1c(C)[nH]c2c1C(=O)C(CN1CCOCC1)CC2 (stereo not given),inactive
16,C[C@H](CN1CCCC1)C(=O)c1ccc(C(F)(F)F)cc1,inactive
17,CCCc1ccc(OC)cc1,inactive
18,CC(=O)c1ccc(Cl)c(Cl)c1Cl,inactive
19,O=[N+]([O-])c1cccc(I)c1,inactive
20,CC(C(=O)O)c1ccc2c(c1)Cc1cccnc1O2 (stereo not given),inactive

row,SMILES,Potency
1,O=C(C1CCCCC1)N1CC(=O)N2CCCc3ccccc3C2C1 (stereo not given),inactive
2,N#CCCCC(C#N)CCC#N (stereo not given),inactive
3,CCCCCCOC(=O)c1ccccc1,inactive
4,CCN(CCCCOC(=O)c1ccc(OC)c(OC)c1)C(C)Cc1ccc(OC)cc1 (stereo not given),inactive
5,O=C(O)c1cccc(C(=O)O)c1C(=O)O,inactive
6,O=Cc1ccc([N+](=O)[O-])cc1,19.4 µM (active)
7,CCC(C(=O)O)c1ccc(N2Cc3ccccc3C2=O)cc1 (stereo not given),3.76 µM (active)
8,CCCC(=O)OCCC(C)C,inactive
9,O=C1c2ccccc2C(=O)C1c1ccc2ccccc2n1,0.108 µM (active)
10,CC(CC(C#N)(c1ccccc1)C(C)C)N(C)C (stereo not given),inactive
11,CCCCCCCCCCCC(=O)OCC,inactive
12,CC(C)=CCC[C@H](C)CCO,inactive
13,O=C(Cl)c1ccc(F)c(Cl)c1,inactive
14,c1ccc(CN(Cc2ccccc2)Cc2ccccc2)cc1,inactive
15,O=C(O)c1cc(C(=O)O)cc([N+](=O)[O-])c1,inactive
16,CC(=O)Nc1cccc(N)c1,inactive
17,Clc1ccccc1-c1nc(-c2ccncc2)no1,2.11 µM (active)
18,Clc1nc2ccccc2nc1Cl,inactive
19,COc1ccc(CN(CCN(C)C)c2ncccn2)cc1,inactive
20,Cc1c(N=C=O)cccc1N=C=O,inactive
